Test results as given in the supplement of paper PMC11732987, “Enantioselective OTUD7B fragment discovery through chemoproteomics screening and high-throughput optimisation” (Communications Chemistry, 2025).

Tests used:
Assay in all cases: log2 ratio of Biotin-Ahx-Ub-VS probe labelling (fragment/DMSO); higher = less target engagement (more negative = stronger competition), active = hit call of the paper (q ≤ 0.05, log2 ratio ≤ -1)
Conditions in all cases: compound concentration: 200 uM; treatment time: 3 h
[1] = target: USP9X (UniProt Q93008)
USP9X, sequence (Q93008 whole entry, the tested form may be a part): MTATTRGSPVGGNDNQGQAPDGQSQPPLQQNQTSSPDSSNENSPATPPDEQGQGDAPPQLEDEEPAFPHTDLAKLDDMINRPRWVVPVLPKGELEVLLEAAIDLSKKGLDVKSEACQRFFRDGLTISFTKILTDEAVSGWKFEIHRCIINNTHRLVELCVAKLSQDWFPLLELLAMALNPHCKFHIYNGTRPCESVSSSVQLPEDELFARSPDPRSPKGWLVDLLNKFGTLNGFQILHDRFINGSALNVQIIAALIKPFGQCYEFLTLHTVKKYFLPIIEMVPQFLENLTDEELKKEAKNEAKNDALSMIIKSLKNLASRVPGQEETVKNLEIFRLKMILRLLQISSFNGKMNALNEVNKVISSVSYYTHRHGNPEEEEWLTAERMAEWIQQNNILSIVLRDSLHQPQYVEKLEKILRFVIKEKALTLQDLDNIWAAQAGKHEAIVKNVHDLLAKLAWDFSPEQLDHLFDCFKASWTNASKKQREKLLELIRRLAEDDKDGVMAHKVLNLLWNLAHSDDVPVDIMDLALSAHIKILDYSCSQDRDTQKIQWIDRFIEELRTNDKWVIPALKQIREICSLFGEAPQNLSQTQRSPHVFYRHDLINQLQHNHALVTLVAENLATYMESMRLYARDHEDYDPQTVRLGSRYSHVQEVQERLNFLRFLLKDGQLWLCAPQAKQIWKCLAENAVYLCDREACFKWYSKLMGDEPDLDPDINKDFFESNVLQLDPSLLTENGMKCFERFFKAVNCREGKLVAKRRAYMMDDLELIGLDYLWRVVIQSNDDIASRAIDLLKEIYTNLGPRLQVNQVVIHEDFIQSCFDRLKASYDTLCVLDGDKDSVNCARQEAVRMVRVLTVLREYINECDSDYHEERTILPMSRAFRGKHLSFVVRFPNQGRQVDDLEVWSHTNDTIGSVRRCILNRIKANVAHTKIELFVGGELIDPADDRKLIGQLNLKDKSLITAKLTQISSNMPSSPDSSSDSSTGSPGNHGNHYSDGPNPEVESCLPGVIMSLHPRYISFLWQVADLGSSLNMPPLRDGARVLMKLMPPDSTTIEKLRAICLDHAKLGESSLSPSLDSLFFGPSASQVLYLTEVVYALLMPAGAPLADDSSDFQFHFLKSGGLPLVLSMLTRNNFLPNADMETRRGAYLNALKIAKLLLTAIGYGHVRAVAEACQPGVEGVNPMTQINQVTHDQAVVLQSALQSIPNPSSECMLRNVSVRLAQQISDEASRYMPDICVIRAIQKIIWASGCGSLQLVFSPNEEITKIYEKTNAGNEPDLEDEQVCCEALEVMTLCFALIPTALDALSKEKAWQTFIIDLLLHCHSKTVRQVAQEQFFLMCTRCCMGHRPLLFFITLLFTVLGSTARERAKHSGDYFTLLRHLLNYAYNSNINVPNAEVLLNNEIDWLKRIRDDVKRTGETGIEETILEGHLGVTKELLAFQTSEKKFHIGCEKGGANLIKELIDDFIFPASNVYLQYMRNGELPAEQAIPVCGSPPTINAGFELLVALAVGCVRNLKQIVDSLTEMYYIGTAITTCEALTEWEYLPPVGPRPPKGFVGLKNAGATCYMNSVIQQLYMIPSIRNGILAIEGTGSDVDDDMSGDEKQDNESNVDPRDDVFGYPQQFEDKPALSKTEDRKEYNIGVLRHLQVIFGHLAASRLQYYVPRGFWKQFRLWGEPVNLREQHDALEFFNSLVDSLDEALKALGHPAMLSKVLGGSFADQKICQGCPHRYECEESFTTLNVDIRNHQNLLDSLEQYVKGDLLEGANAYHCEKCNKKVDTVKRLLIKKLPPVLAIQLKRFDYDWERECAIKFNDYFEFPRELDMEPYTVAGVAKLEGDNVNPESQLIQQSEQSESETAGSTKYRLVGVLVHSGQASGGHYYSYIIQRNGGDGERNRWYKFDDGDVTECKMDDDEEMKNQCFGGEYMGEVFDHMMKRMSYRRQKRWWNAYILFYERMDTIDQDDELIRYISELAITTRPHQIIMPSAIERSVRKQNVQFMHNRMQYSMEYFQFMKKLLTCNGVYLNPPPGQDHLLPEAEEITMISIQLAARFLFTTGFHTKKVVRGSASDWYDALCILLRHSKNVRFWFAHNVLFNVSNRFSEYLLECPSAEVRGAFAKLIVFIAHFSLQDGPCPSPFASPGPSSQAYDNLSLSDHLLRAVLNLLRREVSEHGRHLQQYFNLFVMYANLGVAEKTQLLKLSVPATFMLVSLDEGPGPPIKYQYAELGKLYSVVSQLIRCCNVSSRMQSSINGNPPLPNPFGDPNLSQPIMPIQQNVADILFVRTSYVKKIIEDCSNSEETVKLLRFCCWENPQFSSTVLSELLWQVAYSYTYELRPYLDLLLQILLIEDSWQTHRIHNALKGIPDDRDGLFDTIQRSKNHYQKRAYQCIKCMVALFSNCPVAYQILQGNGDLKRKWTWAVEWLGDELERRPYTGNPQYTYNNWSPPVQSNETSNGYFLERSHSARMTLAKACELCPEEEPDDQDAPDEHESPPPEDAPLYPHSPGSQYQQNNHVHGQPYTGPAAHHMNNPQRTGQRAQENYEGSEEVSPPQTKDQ
Summary of the method: (§1)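 HEK293T lysate in Tris/CHAPS/IGEPAL buffer with protease inhibitors (495 µg per sample) was given fragment at 200 µM or vehicle for 3 h, in triplicate. It then received Biotin-Ahx-Ub-VS at 0.5 µM final for 1 h. Labelled DUBs were NeutrAvidin-enriched, digested with LysC and trypsin, and run by diaPASEF LC-MS/MS. Values are average log2 fragment/vehicle ratios by unpaired t-test on global-median-normalised Spectronaut quantities of proteins with ≥2 unique peptides.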

[2] = target: UniProt O00487
UniProt O00487, sequence (O00487 whole entry): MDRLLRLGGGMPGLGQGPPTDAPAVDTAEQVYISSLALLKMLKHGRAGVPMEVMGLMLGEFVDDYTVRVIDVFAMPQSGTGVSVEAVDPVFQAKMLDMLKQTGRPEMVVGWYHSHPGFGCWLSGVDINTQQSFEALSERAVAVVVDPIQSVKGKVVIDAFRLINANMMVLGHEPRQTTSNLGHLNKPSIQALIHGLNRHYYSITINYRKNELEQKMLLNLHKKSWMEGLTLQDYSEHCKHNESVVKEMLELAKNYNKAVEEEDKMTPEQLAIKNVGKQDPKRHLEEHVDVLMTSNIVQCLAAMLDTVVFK
Summary of the method: as §1

[3] = target: UniProt O00507
Summary of the method: as §1

[4] = target: UniProt P51784
UniProt P51784, sequence (P51784 whole entry): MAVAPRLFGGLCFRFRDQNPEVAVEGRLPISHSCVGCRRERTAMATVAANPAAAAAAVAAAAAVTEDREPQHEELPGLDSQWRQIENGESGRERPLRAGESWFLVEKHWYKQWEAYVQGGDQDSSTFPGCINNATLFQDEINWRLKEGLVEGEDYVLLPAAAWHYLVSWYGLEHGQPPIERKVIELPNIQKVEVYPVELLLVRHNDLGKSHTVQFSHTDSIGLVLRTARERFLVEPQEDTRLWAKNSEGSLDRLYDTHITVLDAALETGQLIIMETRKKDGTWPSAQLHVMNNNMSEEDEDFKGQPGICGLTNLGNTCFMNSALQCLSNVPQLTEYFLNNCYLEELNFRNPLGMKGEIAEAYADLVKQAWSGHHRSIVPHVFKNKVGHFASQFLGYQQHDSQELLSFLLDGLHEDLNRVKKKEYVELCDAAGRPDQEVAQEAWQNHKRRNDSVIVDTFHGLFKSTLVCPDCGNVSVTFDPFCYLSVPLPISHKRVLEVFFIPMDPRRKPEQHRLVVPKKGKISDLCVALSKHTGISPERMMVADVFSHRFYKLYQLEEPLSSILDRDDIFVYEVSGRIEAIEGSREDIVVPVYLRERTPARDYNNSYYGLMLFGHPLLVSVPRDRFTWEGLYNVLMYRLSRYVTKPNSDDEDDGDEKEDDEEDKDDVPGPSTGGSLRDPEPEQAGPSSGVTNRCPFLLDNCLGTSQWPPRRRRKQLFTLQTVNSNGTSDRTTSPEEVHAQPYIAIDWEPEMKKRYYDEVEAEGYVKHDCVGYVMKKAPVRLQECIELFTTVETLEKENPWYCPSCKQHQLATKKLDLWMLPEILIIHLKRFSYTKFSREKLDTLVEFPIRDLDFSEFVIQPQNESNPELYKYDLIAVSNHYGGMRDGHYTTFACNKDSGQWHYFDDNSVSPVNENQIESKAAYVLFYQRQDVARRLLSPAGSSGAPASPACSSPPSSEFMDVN
Summary of the method: as §1

[5] = target: T1, UniProt Q5T2D3
T1 sequence (whole entry): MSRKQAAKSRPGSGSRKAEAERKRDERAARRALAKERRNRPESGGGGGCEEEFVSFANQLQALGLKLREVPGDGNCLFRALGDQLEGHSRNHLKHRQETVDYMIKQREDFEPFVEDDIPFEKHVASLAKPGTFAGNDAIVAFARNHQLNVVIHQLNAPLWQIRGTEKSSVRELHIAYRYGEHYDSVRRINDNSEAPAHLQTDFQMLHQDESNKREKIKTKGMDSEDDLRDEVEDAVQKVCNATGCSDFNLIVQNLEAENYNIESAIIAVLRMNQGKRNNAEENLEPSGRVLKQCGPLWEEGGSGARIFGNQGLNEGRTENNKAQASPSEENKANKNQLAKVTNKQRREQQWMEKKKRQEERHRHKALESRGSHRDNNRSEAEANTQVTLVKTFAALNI
Summary of the method: as §1

[6] = target: T2, UniProt Q8TE49
T2 sequence (whole entry): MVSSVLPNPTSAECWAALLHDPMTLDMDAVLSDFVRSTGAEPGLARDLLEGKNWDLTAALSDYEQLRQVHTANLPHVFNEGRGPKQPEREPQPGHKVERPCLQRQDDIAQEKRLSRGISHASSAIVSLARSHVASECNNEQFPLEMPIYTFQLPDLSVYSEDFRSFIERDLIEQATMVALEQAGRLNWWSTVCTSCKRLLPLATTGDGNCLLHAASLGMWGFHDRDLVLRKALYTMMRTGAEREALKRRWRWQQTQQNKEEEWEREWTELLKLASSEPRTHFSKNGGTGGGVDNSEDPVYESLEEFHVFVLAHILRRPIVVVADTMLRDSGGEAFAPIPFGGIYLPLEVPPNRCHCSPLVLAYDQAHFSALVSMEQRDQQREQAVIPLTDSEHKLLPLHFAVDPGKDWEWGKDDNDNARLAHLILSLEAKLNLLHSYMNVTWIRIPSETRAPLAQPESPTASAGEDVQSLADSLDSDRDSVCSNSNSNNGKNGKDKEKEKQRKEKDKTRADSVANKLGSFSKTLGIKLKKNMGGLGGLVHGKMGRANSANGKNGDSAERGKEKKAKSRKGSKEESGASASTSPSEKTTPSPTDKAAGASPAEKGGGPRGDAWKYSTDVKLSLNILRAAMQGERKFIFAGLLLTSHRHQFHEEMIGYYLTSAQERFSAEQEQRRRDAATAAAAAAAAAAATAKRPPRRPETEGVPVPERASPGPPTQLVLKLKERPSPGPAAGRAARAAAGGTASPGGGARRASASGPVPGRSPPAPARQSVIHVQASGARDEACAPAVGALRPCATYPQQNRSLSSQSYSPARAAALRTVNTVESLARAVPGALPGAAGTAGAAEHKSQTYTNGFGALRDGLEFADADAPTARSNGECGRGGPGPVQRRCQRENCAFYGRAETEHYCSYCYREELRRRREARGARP
Summary of the method: as §1

[7] = target: T3, UniProt Q9P2H5
T3 sequence (whole entry): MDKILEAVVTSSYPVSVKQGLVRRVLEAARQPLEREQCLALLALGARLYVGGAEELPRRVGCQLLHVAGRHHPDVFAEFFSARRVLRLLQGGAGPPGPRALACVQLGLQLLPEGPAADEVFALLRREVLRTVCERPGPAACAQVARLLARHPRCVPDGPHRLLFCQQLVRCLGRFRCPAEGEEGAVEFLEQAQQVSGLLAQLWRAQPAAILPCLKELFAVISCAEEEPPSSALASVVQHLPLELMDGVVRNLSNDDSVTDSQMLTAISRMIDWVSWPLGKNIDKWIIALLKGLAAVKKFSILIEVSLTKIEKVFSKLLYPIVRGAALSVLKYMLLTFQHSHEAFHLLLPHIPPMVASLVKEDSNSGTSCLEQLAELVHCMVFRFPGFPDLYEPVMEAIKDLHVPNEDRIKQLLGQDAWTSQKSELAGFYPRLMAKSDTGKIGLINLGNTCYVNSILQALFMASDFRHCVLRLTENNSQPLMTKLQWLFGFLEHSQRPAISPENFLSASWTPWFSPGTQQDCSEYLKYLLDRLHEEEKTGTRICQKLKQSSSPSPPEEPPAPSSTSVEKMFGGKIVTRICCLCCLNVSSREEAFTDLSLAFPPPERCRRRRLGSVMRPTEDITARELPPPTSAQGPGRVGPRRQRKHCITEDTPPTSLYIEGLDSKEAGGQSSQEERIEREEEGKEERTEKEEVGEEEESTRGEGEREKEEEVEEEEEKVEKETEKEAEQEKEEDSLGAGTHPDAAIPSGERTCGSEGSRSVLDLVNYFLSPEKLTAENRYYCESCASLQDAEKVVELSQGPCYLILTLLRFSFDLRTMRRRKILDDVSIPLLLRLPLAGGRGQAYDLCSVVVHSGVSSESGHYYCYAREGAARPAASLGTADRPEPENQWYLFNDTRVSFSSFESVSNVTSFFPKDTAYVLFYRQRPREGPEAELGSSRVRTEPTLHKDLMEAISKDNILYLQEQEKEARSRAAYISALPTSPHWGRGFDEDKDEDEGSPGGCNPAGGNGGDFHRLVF
Summary of the method: as §1

[8] = target: T4, UniProt Q9UGI0
T4 sequence (whole entry): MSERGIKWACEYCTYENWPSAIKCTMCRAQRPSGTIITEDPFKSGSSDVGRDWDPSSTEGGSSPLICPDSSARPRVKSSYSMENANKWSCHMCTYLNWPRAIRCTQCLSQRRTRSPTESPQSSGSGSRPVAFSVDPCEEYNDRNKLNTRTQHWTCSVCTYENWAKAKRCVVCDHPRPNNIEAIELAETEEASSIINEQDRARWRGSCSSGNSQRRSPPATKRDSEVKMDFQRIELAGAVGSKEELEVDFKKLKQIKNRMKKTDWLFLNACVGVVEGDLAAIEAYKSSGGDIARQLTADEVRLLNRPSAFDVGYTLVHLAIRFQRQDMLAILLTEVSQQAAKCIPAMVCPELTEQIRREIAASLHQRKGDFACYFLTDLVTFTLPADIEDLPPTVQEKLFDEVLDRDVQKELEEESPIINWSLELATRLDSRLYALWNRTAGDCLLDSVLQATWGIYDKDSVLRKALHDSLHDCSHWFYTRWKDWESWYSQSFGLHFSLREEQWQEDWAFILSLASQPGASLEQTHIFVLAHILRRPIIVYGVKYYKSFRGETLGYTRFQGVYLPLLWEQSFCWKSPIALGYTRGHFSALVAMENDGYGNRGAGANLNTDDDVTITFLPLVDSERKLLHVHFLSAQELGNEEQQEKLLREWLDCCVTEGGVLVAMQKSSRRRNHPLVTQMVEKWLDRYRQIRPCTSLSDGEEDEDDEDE
Summary of the method: as §1

[9] = target: T5, YOD1 (UniProt Q5VVQ6)
T5 sequence (whole entry): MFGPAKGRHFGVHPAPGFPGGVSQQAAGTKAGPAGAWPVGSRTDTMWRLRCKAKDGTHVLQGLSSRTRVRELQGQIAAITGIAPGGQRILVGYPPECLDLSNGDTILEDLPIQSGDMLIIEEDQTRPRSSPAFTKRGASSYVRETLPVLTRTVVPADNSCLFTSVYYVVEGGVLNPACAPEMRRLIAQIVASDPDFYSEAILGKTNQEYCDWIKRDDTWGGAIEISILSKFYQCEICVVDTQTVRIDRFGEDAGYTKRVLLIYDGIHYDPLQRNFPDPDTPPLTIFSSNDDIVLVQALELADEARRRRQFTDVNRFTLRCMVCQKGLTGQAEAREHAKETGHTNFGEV
Summary of the method: as §1

Measured: log2 ratio of Biotin-Ahx-Ub-VS probe labelling

O=C(CCl)NCCC1=CCCCC1
inactive: [1] -0.0639 | [2] -0.0958 | [3] 0.347 | [4] 0.0951 | [5] -0.215 | [6] -0.191 | [7] -0.0991 | [8] -0.159 | [9] 0.16
